19 compounds from PubChem BioAssay can be followed below.

Molecules are shown by their SMILES. Values without a mark were called inactive. For some assays here: Measured potencies and affinities stand elsewhere. Active and inactive are the calls of the source. Unless noted, the rule behind the calls is not given here.

Assay [1] is described as follows: antimalarial activity against Dd2 strain (AID 2302;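 active = growth inhibition above 50% at the single 2 µM test dose, taken to imply half-maximal potency below 2 µM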;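 note: 0% = DMSO untreated growth and 100% = chloroquine plus artemisinin killed control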). The note with it: P. falciparum Dd2 in RBCs, LDH growth readout, 72 h; at 2 µM; active compounds read high.
The nature of assay [2]: human hepatoma cell viability loss – ATP luminescence, cytotoxicity control for P. falciparum antimalarial project, primary screen (AID 2303;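 active = inhibition above 50%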;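 note: 0% = DMSO wells and 100% = digitonin-killed cells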). To be noted: HepG2 viability, 24-48 h, at 10 µM, active compounds read high.
The target in assay [3] is L-lactate dehydrogenase (Plasmodium falciparum (isolate CDC / Honduras)) (UniProt Q27743). The experiment in a line: PfLDH activity inhibition – cell lysate, 3D7 strain, counter-screen for P. falciparum growth inhibition project (AID 2304).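 Note: 0% = vehicle and 100% = reference inhibitor.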 To be noted: P. falciparum 3D7 crude extract, LDH APAD/NBT absorbance; at 2 µM; active compounds read high. (The purpose of a counterscreen is to sort out artefacts and off-target activity.)

A short description of assay [4]: inhibition of 3D7 malaria parasite growth – strain 3D7 (AID 2306).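 Note: 0% = DMSO wells and 100% = chloroquine plus artemisinin control wells.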 To be noted: P. falciparum 3D7 erythrocytic growth, LDH absorbance, 72 h; at 2 µM; active compounds read high.
For assay [5], the target named is Calcium-dependent protein kinase 1 (Plasmodium falciparum (isolate 3D7)) (UniProt P62344). Kind of assay: PfCDPK1 kinase inhibitors, biochemical, TCAMS library (AID 1159585; cut-off not given, nearly all actives have IC50 up to about 0.98 µM;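 note: inhibitors leave more ATP so luminescence rises with inhibition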). To be noted: recombinant PfCDPK1, Kinase-Glo ATP depletion luminescence. Background: Kinase-Glo measures the ATP left after a reaction by luminescence.
Assay [6] concerns the target Plasmodium falciparum protein kinase 6 (PK6, PF3D7_1337100) (UniProt Q8IDW1). The experiment in a line: PfPK6 kinase inhibitors, biochemical, TCAMS library (AID 1159586). The note with it: recombinant PfPK6, Kinase-Glo ATP depletion luminescence.
Assay [7] deals with Protein kinase 7 (PK7), Plasmodium falciparum 3D7 (PF3D7_0213400) (UniProt Q7YTF7). The experiment in a line: inhibition of Plasmodium PK7 catalytic activity – biochemical, TCAMS antimalarial set, Kinase-Glo luminescence (AID 1159587). The note with it: recombinant PfPK7, Kinase-Glo ATP depletion luminescence.
The target of assay [8] is Calcium-dependent protein kinase 4 (Plasmodium falciparum (isolate 3D7)) (UniProt Q8IBS5). The experiment in a line: PfCDPK4 kinase inhibitors, biochemical, TCAMS library (AID 1159588; cut-off not given, nearly all actives have IC50 up to about 0.91 µM). The note with it: recombinant PfCDPK4, Kinase-Glo ATP depletion luminescence.

A word on the inhibition: it is the relative decrease from the control value, in per cent.

Chain of L-lactate dehydrogenase (Plasmodium falciparum (isolate CDC / Honduras)) (Q27743 whole entry, looked up): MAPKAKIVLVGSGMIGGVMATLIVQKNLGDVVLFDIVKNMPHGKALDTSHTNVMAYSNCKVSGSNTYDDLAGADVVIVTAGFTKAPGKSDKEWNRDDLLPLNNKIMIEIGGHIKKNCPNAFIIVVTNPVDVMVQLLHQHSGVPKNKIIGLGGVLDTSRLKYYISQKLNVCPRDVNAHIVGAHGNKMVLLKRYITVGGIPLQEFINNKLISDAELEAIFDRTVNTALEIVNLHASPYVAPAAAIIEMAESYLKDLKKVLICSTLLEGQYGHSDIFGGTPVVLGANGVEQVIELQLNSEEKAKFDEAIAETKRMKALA
Chain of Plasmodium falciparum protein kinase 6 (PK6, PF3D7_1337100) (Q8IDW1 1-305): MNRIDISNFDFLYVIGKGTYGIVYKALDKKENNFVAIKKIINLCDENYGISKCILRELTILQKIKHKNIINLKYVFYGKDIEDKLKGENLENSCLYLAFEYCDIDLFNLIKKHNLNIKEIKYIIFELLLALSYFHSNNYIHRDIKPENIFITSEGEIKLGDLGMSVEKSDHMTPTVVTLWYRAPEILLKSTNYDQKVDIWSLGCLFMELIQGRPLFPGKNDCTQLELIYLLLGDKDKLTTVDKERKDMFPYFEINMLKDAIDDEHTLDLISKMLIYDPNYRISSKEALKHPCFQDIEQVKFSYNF
Chain of Calcium-dependent protein kinase 1 (Plasmodium falciparum (isolate 3D7)) (P62344 whole entry, looked up): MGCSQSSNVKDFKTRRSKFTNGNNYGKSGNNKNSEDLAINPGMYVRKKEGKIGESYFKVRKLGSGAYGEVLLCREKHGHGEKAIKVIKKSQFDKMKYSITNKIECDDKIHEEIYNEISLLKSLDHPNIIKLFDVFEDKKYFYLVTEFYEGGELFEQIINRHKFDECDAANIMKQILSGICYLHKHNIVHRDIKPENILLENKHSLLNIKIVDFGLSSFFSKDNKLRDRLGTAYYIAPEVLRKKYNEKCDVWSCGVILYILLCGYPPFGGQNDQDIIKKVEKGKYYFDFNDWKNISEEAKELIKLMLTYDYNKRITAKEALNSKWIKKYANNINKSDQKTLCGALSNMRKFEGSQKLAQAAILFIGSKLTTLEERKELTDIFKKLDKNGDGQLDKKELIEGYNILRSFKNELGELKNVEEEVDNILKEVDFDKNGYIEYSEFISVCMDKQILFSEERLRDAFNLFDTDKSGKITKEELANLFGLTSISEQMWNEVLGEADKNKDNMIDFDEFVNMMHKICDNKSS
Chain of Calcium-dependent protein kinase 4 (Plasmodium falciparum (isolate 3D7)) (Q8IBS5 whole entry, looked up): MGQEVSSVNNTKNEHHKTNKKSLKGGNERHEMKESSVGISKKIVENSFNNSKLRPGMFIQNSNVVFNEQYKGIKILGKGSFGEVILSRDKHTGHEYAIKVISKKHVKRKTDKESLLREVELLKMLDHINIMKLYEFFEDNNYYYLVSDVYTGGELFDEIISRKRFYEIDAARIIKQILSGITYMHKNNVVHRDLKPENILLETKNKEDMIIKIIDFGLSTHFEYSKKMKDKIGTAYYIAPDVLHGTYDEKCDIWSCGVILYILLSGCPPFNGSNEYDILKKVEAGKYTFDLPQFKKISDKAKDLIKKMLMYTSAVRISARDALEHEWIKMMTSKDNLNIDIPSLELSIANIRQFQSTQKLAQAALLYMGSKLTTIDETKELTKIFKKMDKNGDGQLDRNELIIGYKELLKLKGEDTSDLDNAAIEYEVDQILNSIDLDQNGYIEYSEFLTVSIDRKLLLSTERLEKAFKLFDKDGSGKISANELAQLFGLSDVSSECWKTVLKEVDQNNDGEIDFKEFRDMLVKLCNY
Chain of Protein kinase 7 (PK7), Plasmodium falciparum 3D7 (PF3D7_0213400) (Q7YTF7 1-343): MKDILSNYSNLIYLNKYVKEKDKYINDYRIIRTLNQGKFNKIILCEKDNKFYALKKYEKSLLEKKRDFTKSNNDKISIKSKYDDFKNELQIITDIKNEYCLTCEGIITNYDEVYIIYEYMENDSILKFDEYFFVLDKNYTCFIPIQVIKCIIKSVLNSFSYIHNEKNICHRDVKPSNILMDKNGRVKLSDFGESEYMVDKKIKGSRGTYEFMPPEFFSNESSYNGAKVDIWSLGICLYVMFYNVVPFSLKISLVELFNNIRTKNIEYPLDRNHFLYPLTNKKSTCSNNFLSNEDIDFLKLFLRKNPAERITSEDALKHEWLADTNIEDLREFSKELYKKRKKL

For the compound `CCN(C)c1cc(C(=O)N[C@@H](Cc2ccccc2)[C@H](O)CNC(C)(C)c2cccc(OC)c2)cc(N2CCCC2=O)c1`, the growth inhibition in assay [1] was 81% (active); in assay [4], 100% (active). The inhibition is -1% in assay [2] and 1% in assay [3]. Also, the result in assay [5], in assay [6], in assay [7] and in assay [8] was inactive.
As to `CC(C)C(=O)NC(c1ccc(N(C)C)cc1)c1cc(Cl)c2cccnc2c1O` (configuration not stated), the growth inhibition in assay [1] is 64% (active); in assay [4], 87% (active). Moreover, the results for the inhibition in assay [2] and in assay [3] were 61% (active) and 2%, respectively. The outcome in assay [5], in assay [6], in assay [7] and in assay [8] was inactive.
For the compound `O=S1C(Cl)=C(c2ccc(Cl)cc2)c2ccc(Cl)cc21` (configuration not stated), the results for the growth inhibition in assay [1] and in assay [4] were 99% (active) and 91% (active), respectively. In addition, the values for the inhibition in assay [2] and in assay [3] were 33% and 1%, respectively. Besides, the outcome in assay [5], in assay [6], in assay [7] and in assay [8] was inactive.
On to `Clc1cc(Cl)c2cc(CNCCCNc3ccc4ccccc4n3)[nH]c2c1`, for which the growth inhibition was 54% (active) in assay [1] and 99% (active) in assay [4]. Moreover, the figures for the inhibition in assay [2] and in assay [3] were 98% (active) and 3%, respectively. Moreover, the outcome in assay [5], in assay [6], in assay [7] and in assay [8] was inactive.
For `CCn1cc(C(=O)O)c(=O)c2cc(F)c(N3CCN(S(=O)(=O)c4ccc(N)cc4)CC3)cc21`, the growth inhibition is 79% (active) in assay [1] and 90% (active) in assay [4]. Further, the inhibition in assay [2] is -2%; in assay [3], 4%. The outcome in assay [5], in assay [6], in assay [7] and in assay [8] was inactive.
Regarding `COC(=O)c1cc(C(O)CNC(C)CCCc2ccccc2)ccc1O` (configuration not stated), the growth inhibition in assay [1] is 97% (active); in assay [4], 99% (active). The inhibition is 17% in assay [2] and 0% in assay [3]. Also, the result in assay [5], in assay [6], in assay [7] and in assay [8] was inactive.
Take `Cc1ccc(-n2cc(CNCCc3ncc(C)[nH]3)c(-c3ccc(F)cc3)n2)cc1`: the growth inhibition was 12% in assay [1] and 86% (active) in assay [4]. Moreover, the inhibition is 15% in assay [2] and -2% in assay [3]. Also, the result in assay [5], in assay [6], in assay [7] and in assay [8] was inactive.
For `CCN(CC)CCN(Cc1ccc(-c2ccc(C(F)(F)F)cc2)cc1)C(=O)Cn1c(CCc2cccc(F)c2F)cc(=O)c2c1CCCC2`, the growth inhibition in assay [1] is 95% (active); in assay [4], 100% (active). Moreover, the inhibition in assay [2] was 93% (active); in assay [3] it was 1%. Also, the result in assay [5], in assay [6], in assay [7] and in assay [8] was inactive.
With `CCOC(=O)C1CCN(CCOc2cc(NC(=O)/C=C/c3ccccc3Cl)ccc2Br)CC1`, the values for the growth inhibition in assay [1] and in assay [4] were 29% and 87% (active), respectively. In addition, the inhibition in assay [2] was 6%; in assay [3], -2%. Also, the outcome in assay [5], in assay [6], in assay [7] and in assay [8] was inactive.
Consider `CCNCc1cccc(-c2ccc3ccnc(N)c3c2)c1`, for which the growth inhibition in assay [1] was 98% (active); in assay [4], 100% (active). Further, the figures for the inhibition in assay [2] and in assay [3] were 17% and 0%, respectively. Besides, the result in assay [5], in assay [6], in assay [7] and in assay [8] was inactive.
As for `O=C(NC1CCCCC1)C(c1cccs1)N(CCc1ccccc1)C(=O)c1ccco1` (configuration not stated), the growth inhibition in assay [1] is 63% (active); in assay [4], 92% (active). Also, the inhibition in assay [2] was -10%; in assay [3] it was -1%. Moreover, the result in assay [5], in assay [6], in assay [7] and in assay [8] was inactive.
`CN(C)CCCc1cc2c(cc1Cl)CCN2C(=O)Nc1ccc(-c2ccncc2)c2ccccc12`: the values for the growth inhibition in assay [1] and in assay [4] were -2% and 94% (active), respectively. The inhibition in assay [2] was 4%; in assay [3], -2%. In addition, the outcome in assay [5], in assay [6], in assay [7] and in assay [8] was inactive.
Take `c1cc(CNCCc2ccncc2)cc(-c2csc(-c3nc4ccccc4[nH]3)c2)c1`: the growth inhibition in assay [1] is 99% (active); in assay [4] it was 100% (active). The inhibition was 16% in assay [2] and -8% in assay [3]. In addition, the result in assay [5], in assay [6], in assay [7] and in assay [8] was inactive.
Regarding `C=CCN1C(=O)C(C(C)=O)=C(O)C1c1ccccc1` (configuration not stated), the growth inhibition in assay [1] was 97% (active); in assay [4], 93% (active). Besides, the inhibition in assay [2] was 41%; in assay [3], -4%. Further, the result in assay [5], in assay [6], in assay [7] and in assay [8] was inactive.
Regarding `COc1c(C2CCN(CCCCNC(=O)c3cc(-c4ccc(Cl)cc4)oc3C)CC2)ccc2c1CCCC2`, the growth inhibition in assay [1] is 27%; in assay [4], 97% (active). Besides, the inhibition in assay [2] is 93% (active); in assay [3] it was 2%. The outcome in assay [5], in assay [6], in assay [7] and in assay [8] was inactive.
With `CCC(C)CN1CCN(c2cc(NC(=O)c3cccs3)ccn2)C(C)C1` (configuration not stated), the growth inhibition is 72% (active) in assay [1] and 88% (active) in assay [4]. In addition, the inhibition in assay [2] was 5%; in assay [3], 0%. The result in assay [5], in assay [6], in assay [7] and in assay [8] was inactive.
In the case of `COC(=O)Cn1c2ccccc2c2c(N)c(C(=O)OC)c(C)nc21`, the figures for the growth inhibition in assay [1] and in assay [4] were 1% and 93% (active), respectively. Besides, the inhibition is 0% in assay [2] and 4% in assay [3]. Also, the result in assay [5], in assay [6], in assay [7] and in assay [8] was inactive.
For the compound `COc1ccc2nccc([C@@H](O)CN3[C@@H]4CC[C@H]3CC(NCc3ccc5c(n3)NC(=O)CS5)C4)c2n1` (some centres not stated), the growth inhibition in assay [1] is 11%; in assay [4], 99% (active). Further, the inhibition in assay [2] was -1%; in assay [3], 4%. Also, the outcome in assay [5], in assay [6], in assay [7] and in assay [8] was inactive.
As for `CC(O)C1CCCCN1C(=O)c1cccc(-c2ccc(-c3nc4ccc(C(F)(F)F)cc4[nH]3)cc2)c1` (configuration not stated), the results for the growth inhibition in assay [1] and in assay [4] were 100% (active) and 101% (active), respectively. In addition, the values for the inhibition in assay [2] and in assay [3] were 33% and 0%, respectively. The outcome in assay [5], in assay [6], in assay [7] and in assay [8] was inactive.
